Test results taken from PubChem BioAssay (EPA / NIEHS).
Records with an inconclusive call do not appear. Calls of active or inactive are those of the source. Rule for the calls, unless noted: active = hit-call score of the fitted dose curve at least 0.9, where 1 is the maximum; inconclusive = response in the unintended direction; inactive = score below 0.9.

Key:
[1] = ATG_TAL_CIS: Attagene CIS-FACTORIAL HepG2 Assay for human TAL Basal Promoter (AID 2282966; active = hit-call score of the fitted dose curve at least 0.9, where 1 is the maximum; inactive = score below 0.9;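 note: background control endpoint measuring basal TAL promoter reporter mRNA not a specific factor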); settings: HepG2 Attagene cis-factorial TAL promoter reporter; actives raise or lower the signal
Outline: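 Human hepatoma HepG2 cells, transfected with promoter-regulated reporter units, were treated 24 h. Reporter transcript levels, measured through RT-PCR and capillary electrophoresis, were fitted for gain or loss relative to DMSO.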

[2] = ATG_VDRE_CIS: Attagene CIS-FACTORIAL HepG2 Assay for human Vitamin D Receptor Element (VDRE) (AID 2282968; active = hit-call score of the fitted dose curve at least 0.9, where 1 is the maximum; inactive = score below 0.9); settings: HepG2 VDRE cis-reporter transcription, actives raise or lower the signal
Outline: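 Transfected HepG2 reporter cells, chemical treatment 24 h. RNA isolated, cDNA amplified with reporter-specific primers, products analysed by capillary electrophoresis. Endpoint fitted in both directions versus DMSO.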

[3] = biological target: X-box-binding protein 1 (Homo sapiens) (UniProt P17861); assay: ATG_Xbp1_CIS: Attagene CIS-FACTORIAL HepG2 Assay for human X-box Binding Protein 1 (XBP1) (AID 2282972; active = hit-call score of the fitted dose curve at least 0.9, where 1 is the maximum; inactive = score below 0.9); settings: HepG2 XBP1 cis-element reporter, Attagene multiplex; actives raise or lower the signal
X-box-binding protein 1 (Homo sapiens), sequence (P17861 whole entry, looked up): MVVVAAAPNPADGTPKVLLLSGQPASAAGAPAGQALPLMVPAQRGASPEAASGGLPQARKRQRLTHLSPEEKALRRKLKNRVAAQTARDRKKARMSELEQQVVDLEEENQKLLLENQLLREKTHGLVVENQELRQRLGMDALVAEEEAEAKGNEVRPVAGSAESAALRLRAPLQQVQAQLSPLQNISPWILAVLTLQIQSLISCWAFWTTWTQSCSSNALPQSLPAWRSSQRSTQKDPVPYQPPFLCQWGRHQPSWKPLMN
Outline: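 Multiplexed cis-reporter readout in transfected HepG2 liver cells. Exposure lasted 24 hours. Activity in either direction was fitted against DMSO as negative control and baseline.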

[4] = ATG_GAL4_TRANS: Attagene TRANS-FACTORIAL HepG2 Assay for GAL4 (Internal Marker) (AID 2282976); settings: HepG2 Attagene TRANS GAL4 internal marker reporter
Outline: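 Liver HepG2 line bearing multiplexed GAL4-UAS reporter constructs; 24 h chemical treatment. Transcripts were quantified as fluorescent fragments on capillary electrophoresis after RT-PCR and HpaI cut, with activity fitted upward from DMSO.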

[5] = biological target: Glucocorticoid receptor (Homo sapiens) (UniProt P04150); assay: ATG_GR_TRANS: Attagene TRANS-FACTORIAL HepG2 Assay for human Glucocorticoid Receptor (GR) (AID 2282978); settings: HepG2 Attagene TRANS GR reporter, mRNA transcription;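 note: activators score as hits since higher reporter transcript over DMSO is fitted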
Glucocorticoid receptor (Homo sapiens), sequence (P04150 whole entry, looked up, the tested form may be a part): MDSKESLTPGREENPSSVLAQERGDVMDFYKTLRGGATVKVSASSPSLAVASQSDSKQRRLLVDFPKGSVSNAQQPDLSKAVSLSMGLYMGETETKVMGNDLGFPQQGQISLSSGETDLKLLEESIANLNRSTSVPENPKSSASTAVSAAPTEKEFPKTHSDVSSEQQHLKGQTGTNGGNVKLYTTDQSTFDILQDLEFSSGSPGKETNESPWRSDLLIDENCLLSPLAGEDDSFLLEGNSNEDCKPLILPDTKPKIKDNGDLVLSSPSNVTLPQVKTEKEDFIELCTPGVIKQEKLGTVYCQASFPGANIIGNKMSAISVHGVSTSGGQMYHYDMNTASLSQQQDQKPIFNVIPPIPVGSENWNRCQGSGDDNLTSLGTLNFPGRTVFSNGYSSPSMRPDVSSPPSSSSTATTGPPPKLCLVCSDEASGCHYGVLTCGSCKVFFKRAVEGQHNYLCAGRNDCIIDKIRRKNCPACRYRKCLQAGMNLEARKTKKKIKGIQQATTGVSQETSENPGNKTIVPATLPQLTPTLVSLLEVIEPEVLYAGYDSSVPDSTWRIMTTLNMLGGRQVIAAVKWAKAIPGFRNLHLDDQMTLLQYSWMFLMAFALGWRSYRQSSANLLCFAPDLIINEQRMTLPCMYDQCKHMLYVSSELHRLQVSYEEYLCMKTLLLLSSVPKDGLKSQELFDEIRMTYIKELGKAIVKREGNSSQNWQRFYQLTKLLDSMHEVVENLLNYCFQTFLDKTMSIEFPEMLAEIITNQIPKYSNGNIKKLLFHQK
Outline: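 Readout is reporter transcript from a chimeric GR-Gal4 acting on GAL4-UAS in transfected human HepG2 liver cells after 24 h exposure, quantified by RT-PCR and capillary electrophoresis. Activation fitted upward against DMSO.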

[6] = biological target: Bile acid receptor (Homo sapiens) (UniProt Q96RI1); assay: ATG_FXR_TRANS: Attagene TRANS-FACTORIAL HepG2 Assay for Farnesoid X Receptor (FXR) (AID 2282979); settings: HepG2 Attagene TRANS FXR-GAL4 reporter transcription;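 note: hits raise reporter mRNA above DMSO so AC50 marks FXR activation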
Bile acid receptor (Homo sapiens), sequence (Q96RI1 whole entry, looked up, the tested form may be a part): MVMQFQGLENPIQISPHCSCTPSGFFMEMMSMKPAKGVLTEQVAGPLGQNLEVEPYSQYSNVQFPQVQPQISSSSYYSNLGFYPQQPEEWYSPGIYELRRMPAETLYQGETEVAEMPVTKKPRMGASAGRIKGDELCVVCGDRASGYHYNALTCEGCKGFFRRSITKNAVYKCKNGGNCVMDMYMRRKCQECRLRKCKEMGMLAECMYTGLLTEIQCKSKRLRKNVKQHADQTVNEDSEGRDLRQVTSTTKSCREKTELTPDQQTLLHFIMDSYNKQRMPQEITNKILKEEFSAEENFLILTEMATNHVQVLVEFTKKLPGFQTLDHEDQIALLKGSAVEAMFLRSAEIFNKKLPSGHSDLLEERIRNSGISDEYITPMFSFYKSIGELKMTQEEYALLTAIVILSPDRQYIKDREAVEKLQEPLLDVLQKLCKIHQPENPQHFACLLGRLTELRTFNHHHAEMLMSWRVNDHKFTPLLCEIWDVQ
Outline: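 After 24 h chemical treatment of transfected HepG2 cells, GAL4-UAS reporter transcripts driven by an exogenous FXR-GAL4 fusion were measured by RT-PCR and capillary electrophoresis. Increases over DMSO were fitted.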

[7] = biological target: Oxysterols receptor LXR-alpha (Homo sapiens) (UniProt Q13133); assay: ATG_LXRa_TRANS: Attagene TRANS-FACTORIAL HepG2 Assay for human Liver X Receptor alpha (LXRa) (AID 2282980); settings: HepG2 Attagene TRANS reporter, LXRa transactivation
Oxysterols receptor LXR-alpha (Homo sapiens), sequence (Q13133 whole entry, looked up, the tested form may be a part): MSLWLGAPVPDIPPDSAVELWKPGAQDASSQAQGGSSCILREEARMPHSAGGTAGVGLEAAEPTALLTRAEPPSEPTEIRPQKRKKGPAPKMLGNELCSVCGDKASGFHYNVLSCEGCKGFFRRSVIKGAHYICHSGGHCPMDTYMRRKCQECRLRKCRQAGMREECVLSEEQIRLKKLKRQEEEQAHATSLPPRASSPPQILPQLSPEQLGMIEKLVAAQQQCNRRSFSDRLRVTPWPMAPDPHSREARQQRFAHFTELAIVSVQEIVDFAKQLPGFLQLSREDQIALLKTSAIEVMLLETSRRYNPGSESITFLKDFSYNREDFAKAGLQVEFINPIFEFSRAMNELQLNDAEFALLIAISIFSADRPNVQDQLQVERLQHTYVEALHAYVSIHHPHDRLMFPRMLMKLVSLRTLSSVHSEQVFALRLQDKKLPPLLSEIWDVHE
Outline: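 In this multiplexed TRANS system, compounds act on HepG2 cells carrying GAL4-UAS reporter units and a receptor-GAL4 fusion for 24 h. Induced reporter RNA is amplified, fluorescently labelled and sized by capillary electrophoresis, with DMSO as baseline.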

[8] = biological target: Hepatocyte nuclear factor 4-alpha (Homo sapiens) (UniProt P41235); assay: ATG_HNF4a_TRANS: Attagene TRANS-FACTORIAL HepG2 Assay for human Hepatocyte Nuclear Factor 4 alpha (HNF4a) (AID 2282982); settings: HepG2 HNF4a transactivation reporter, mRNA readout
Outline: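 Using HepG2 liver cells transfected with GAL4-UAS reporter units, chemical-induced mRNA increases were assessed after 24 hours. Fluorescent RT-PCR fragments were separated by capillary electrophoresis and compared with DMSO negative controls.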

[9] = ATG_M_06_TRANS: Attagene TRANS-FACTORIAL HepG2 Assay for M06 Transcription Factor (Internal Marker) (AID 2282983); settings: HepG2 Attagene TRANS M06 internal marker reporter
Outline: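 Multi-reporter-transfected HepG2, 24 h treatment; reporter transcripts quantified via RT-PCR, primer-extension labelling and CE. DMSO-normalized gain-of-signal fit.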

[10] = biological target: Transcriptional activator Myb (Homo sapiens) (UniProt P10242); assay: ATG_Myb_CIS: Attagene CIS-FACTORIAL HepG2 Assay for human Myeloblastosis (Myb) Proto-Oncogene Transcription Factor (AID 2282986; active = hit-call score of the fitted dose curve at least 0.9, where 1 is the maximum; inactive = score below 0.9); settings: HepG2 Attagene CIS-FACTORIAL Myb reporter transcription; actives raise or lower the signal
Transcriptional activator Myb (Homo sapiens), sequence (P10242 whole entry, looked up): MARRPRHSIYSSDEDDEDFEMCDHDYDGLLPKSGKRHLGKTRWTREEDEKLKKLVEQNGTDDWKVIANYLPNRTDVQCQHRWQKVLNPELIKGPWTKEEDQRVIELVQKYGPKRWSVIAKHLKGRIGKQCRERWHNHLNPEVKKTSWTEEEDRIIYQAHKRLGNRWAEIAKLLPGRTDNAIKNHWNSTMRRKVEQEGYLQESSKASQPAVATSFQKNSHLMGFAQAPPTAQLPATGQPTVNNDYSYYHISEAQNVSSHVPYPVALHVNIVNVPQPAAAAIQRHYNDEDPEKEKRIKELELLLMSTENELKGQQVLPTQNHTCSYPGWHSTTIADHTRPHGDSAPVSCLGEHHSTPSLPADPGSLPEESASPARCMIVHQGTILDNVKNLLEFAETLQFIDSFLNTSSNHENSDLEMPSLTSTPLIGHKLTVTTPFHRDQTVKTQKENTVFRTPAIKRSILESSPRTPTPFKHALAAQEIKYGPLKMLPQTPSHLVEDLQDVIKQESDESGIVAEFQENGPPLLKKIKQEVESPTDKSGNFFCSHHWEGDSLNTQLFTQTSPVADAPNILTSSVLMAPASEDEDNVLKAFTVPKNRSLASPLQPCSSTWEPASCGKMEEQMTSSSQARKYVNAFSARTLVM
Outline: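 Reporter mRNA is quantified by RT-PCR and capillary electrophoresis 24 h after dosing HepG2 cells transfected with cis-regulated reporter units, which track endogenous transcription factor activity. Gain and loss of signal are fitted versus DMSO baseline.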

[11] = biological target: Nuclear respiratory factor 1 (Homo sapiens) (UniProt Q16656); assay: ATG_NRF1_CIS: Attagene CIS-FACTORIAL HepG2 Assay for human Nuclear Respiratory Factor 1 (NRF1) Orphan Gene (AID 2282987; active = hit-call score of the fitted dose curve at least 0.9, where 1 is the maximum; inactive = score below 0.9); settings: HepG2 NRF1 cis-element reporter, Attagene multiplex; actives raise or lower the signal
Nuclear respiratory factor 1 (Homo sapiens), sequence (Q16656 whole entry, looked up): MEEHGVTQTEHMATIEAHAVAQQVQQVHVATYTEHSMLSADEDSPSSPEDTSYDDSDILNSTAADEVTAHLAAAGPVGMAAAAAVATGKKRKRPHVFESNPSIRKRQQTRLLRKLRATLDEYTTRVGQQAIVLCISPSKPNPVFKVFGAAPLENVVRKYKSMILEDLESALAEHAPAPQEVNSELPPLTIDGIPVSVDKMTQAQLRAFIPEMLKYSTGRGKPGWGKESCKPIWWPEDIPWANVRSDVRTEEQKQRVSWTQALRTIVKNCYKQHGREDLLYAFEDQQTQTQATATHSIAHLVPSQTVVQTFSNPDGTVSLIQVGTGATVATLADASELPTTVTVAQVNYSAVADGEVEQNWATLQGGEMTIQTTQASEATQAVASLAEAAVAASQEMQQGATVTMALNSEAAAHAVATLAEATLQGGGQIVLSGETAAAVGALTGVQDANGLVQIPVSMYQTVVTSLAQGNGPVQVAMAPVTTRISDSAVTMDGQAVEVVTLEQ
Outline: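 Endogenous NRF1-driven reporter transcription in transfected HepG2 cells after 24 h treatment. Readout: RT-PCR products, 6-FAM labelled and resolved by capillary electrophoresis; changes fitted both directions relative to DMSO.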

[12] = biological target: Nuclear receptor subfamily 1 group I member 3 (Homo sapiens) (UniProt Q14994); assay: ATG_CAR_TRANS: Attagene TRANS-FACTORIAL HepG2 Assay for human Constitutive Androstane Receptor (CAR) (AID 2282969); settings: HepG2 Attagene TRANS-FACTORIAL CAR reporter;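 note: activators raise reporter mRNA above DMSO so AC50 marks induction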
Nuclear receptor subfamily 1 group I member 3 (Homo sapiens), sequence (Q14994 whole entry, looked up, the tested form may be a part): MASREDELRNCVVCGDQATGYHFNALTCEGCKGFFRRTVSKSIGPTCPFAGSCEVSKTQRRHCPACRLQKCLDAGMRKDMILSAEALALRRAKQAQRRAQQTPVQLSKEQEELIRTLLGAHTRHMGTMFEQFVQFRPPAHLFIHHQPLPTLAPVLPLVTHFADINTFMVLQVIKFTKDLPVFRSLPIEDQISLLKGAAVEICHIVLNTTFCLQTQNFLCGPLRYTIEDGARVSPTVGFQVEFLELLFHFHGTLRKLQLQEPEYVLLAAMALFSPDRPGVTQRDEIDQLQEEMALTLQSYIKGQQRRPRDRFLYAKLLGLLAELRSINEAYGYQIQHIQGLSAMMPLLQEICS
Outline: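 Steps: transient transfection of HepG2 with multiple GAL4-UAS reporter units; 24 h compound incubation; RNA isolation, RT-PCR, 6-FAM primer extension, HpaI digest; capillary electrophoresis. Gain-of-signal relative to DMSO negative control.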

[13] = biological target: Oxysterols receptor LXR-beta (Homo sapiens) (UniProt P55055); assay: ATG_LXRb_TRANS: Attagene TRANS-FACTORIAL HepG2 Assay for human Liver X Receptor beta (LXRb) (AID 2282981); settings: HepG2 Attagene TRANS GAL4-LXRb reporter, mRNA
Oxysterols receptor LXR-beta (Homo sapiens), sequence (P55055 whole entry, looked up, the tested form may be a part): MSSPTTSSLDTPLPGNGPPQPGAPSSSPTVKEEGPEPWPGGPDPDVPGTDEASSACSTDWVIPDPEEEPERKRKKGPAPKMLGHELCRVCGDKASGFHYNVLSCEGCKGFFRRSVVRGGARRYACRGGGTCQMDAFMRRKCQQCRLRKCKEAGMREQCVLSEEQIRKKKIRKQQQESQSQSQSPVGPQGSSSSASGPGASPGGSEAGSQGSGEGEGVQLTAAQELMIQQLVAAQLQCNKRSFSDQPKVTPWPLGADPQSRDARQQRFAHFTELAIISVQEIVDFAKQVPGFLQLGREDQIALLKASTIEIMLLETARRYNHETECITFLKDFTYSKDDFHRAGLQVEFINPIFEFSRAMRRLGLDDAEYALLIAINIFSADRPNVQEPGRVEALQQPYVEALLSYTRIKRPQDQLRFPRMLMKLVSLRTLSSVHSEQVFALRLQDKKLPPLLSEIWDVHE
Outline: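 Liver-derived HepG2 cells transfected with Gal4-responsive reporters were dosed for 24 h. Activation was scored as rise in reporter mRNA, by RT-PCR and capillary electrophoresis, above DMSO baseline.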

[14] = ATG_M_32_TRANS: Attagene TRANS-FACTORIAL HepG2 Assay for M32 Transcription Factor (Internal Marker) (AID 2282984); settings: HepG2 Attagene TRANS M32 internal marker reporter
Outline: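 Fluorescence-detected mRNA induction, HepG2 liver cells, 24 h after dosing. Multiple GAL4-UAS reporter units introduced by transient transfection; background-control endpoint analysed for gain of signal against DMSO.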

[15] = biological target: Nuclear receptor subfamily 4 group A member 2 (Homo sapiens) (UniProt P43354); assay: ATG_NURR1_TRANS: Attagene TRANS-FACTORIAL HepG2 Assay for human Nuclear Receptor Related Protein 1 (NURR1) (AID 2282985); settings: HepG2 Attagene TRANS reporter, mRNA readout
Nuclear receptor subfamily 4 group A member 2 (Homo sapiens), sequence (P43354 whole entry, looked up, the tested form may be a part): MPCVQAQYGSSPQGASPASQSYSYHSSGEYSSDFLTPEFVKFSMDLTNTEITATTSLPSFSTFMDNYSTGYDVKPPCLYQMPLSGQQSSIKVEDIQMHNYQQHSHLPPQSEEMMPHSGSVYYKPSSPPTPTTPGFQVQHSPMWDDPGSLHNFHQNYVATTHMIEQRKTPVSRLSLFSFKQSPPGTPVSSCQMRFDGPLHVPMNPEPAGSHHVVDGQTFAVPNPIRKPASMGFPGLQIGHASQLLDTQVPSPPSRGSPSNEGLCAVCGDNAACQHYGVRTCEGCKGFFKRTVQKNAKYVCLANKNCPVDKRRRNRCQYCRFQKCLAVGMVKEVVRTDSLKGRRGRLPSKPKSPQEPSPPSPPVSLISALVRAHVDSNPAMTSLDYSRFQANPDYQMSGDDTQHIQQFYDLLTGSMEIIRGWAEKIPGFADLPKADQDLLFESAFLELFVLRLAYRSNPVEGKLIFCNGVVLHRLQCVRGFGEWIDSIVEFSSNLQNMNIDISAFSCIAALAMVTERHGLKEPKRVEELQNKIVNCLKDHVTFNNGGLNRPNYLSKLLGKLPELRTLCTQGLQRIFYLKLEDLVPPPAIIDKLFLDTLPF
Outline: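 Chimeric NR-Gal4 proteins were expressed in human HepG2 cells bearing GAL4-UAS reporter units, and induced reporter mRNA was quantified 24 h post-dosing by RT-PCR and capillary electrophoresis.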

[16] = ATG_TGFb_CIS: Attagene CIS-FACTORIAL HepG2 Assay for human Transforming Growth Factor (TGF) (AID 2282967; active = hit-call score of the fitted dose curve at least 0.9, where 1 is the maximum; inactive = score below 0.9); settings: HepG2 Attagene CIS TGFb reporter, mRNA transcription; actives raise or lower the signal
Outline: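 Readout: fluorescently labeled reporter cDNA fragments resolved by capillary electrophoresis after RT-PCR. Transfected HepG2 cells dosed for 24 h; endogenous TF activity at TGFB1-linked cis element; gain or loss fitted relative to DMSO.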

[17] = ATG_M_19_TRANS: Attagene TRANS-FACTORIAL HepG2 Assay for M19 Transcription Factor (Internal Marker) (AID 2282974); settings: HepG2 Attagene TRANS-FACTORIAL M19 internal marker reporter
Outline: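 Background-control readout: after 24 h chemical exposure of transfected HepG2 carrying GAL4-driven reporter units, RNA was reverse-transcribed, amplified, fluorescently labeled and sized by capillary electrophoresis; gain-of-signal fit against DMSO.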

[18] = biological target: Steroid hormone receptor ERR1 (Homo sapiens) (UniProt P11474); assay: ATG_ERRa_TRANS: Attagene TRANS-FACTORIAL HepG2 Assay for human Estrogen-Related Receptor alpha (ERRa) (AID 2282971); settings: HepG2 Attagene TRANS reporter, ERRa transactivation
Steroid hormone receptor ERR1 (Homo sapiens), sequence (P11474 whole entry, looked up, the tested form may be a part): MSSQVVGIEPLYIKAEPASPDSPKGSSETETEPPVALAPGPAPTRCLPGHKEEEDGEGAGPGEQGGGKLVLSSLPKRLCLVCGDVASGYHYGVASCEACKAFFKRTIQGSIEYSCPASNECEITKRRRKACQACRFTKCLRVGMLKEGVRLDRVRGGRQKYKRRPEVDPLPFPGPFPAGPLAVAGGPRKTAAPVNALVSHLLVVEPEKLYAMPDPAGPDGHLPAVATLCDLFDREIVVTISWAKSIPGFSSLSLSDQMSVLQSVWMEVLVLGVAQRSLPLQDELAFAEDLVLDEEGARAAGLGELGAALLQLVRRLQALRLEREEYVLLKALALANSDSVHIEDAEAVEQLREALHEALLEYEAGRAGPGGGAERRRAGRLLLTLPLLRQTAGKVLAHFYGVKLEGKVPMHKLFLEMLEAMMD
Outline: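 Signal gain relative to DMSO for an ERRa-Gal4 chimeric receptor, read as reporter mRNA by RT-PCR/capillary electrophoresis. Human HepG2 liver cells, transient multiplex reporter transfection, 24 h chemical exposure.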

[19] = biological target: Estrogen-related receptor gamma (Homo sapiens) (UniProt P62508); assay: ATG_ERRg_TRANS: Attagene TRANS-FACTORIAL HepG2 Assay for human Estrogen-Related Receptor gamma (ERRg) (AID 2282977); settings: HepG2 Attagene TRANS reporter, ERRg transactivation;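 note: hits increase reporter signal over DMSO so potencies reflect activators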
Outline: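 Exogenous NR-Gal4 chimera activity was assessed in HepG2 cells bearing transfected GAL4-UAS reporters. After 24 h dosing, total RNA underwent RT-PCR, fluorescent primer extension and HpaI digestion before capillary electrophoresis, with gain of signal scored against DMSO.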

Measured: AC50

CCOC(=O)CN
inactive: [1] | [2] | [3] | [4] | [5] | [6] | [7] | [8] | [9] | [10] | [11]

O=C(O)CCCCCCCCC(=O)O
inactive: [1] | [2] | [12] | [3] | [4] | [6] | [7] | [13] | [8] | [9] | [10] | [11]

O=CCc1ccccc1
inactive: [1] | [2] | [12] | [3] | [7] | [8] | [9] | [14] | [15] | [10]

CCCC(C)=O
inactive: [1] | [16] | [3] | [7] | [8] | [9] | [15] | [10] | [11]

COCCOC(=O)c1ccccc1C(=O)OCCOC
inactive: [1] | [2] | [12] | [3] | [17] | [4] | [13] | [8] | [9] | [10] | [11]

CCC1CCCCC1
inactive: [1] | [2] | [18] | [3] | [17] | [7] | [10] | [11]

CCOC(=O)C(C#N)=C(c1ccccc1)c1ccccc1
active: [15] 100 µM | [11] 55.2 µM
inactive: [1] | [16] | [3] | [6] | [9] | [14] | [10]

Oc1c(Cl)cc(Cl)c(Cl)c1Cc1c(O)c(Cl)cc(Cl)c1Cl
inactive: [1] | [12] | [18] | [3] | [17] | [5] | [13] | [8] | [10] | [11]
active: [2] 1.97 µM | [6] 17.6 µM | [15] 11.1 µM

CCCCCCCC/C=C\CCCCCCCC(=O)OCC
inactive: [1] | [2] | [12] | [3] | [17] | [19] | [5] | [15] | [10] | [11]

N#Cc1ccc(CC(=O)c2cccc(C(F)(F)F)c2)cc1
inactive: [1] | [12] | [18] | [3] | [5] | [8] | [9] | [14] | [10]
active: [2] 26.3 µM | [15] 100 µM | [11] 100 µM
